Results from PubChem BioAssay (Tox21).
Inconclusive results are not listed. A call without a number means that no potency is given here. Values without a mark were called inactive. Calls of active or inactive are those of the source. The call rests on the fitted dose curve.

Experiment: qHTS assay to identify small molecule agonists or antagonists of the thyroid stimulating hormone receptor (TSHR) signaling pathway - wild type cell line counter screen (AID 1259384)
Conditions: HEK293 wild type, cAMP HTRF counter-screen; series mostly up to 92.4 µM
From the text: U.S. Tox21 Program National Center for Advancing Translational Sciences [NCATS] NIH Chemical Genomics Center [NCGC] U.S. Environmental Protection Agency [EPA] National Institutes of Environmental Health Sciences [NIEHS] National Toxicology Program [NTP] U.S. Food and Drug Administration [FDA] Tox21 Assay Overview: TSHR is the receptor for thyrotropin (thyroid stimulating hormone or TSH), a member of the glycoprotein hormone family. TSH is released by the anterior pituitary gland and is the main regulator of thyroid gland growth and development. Upon binding circulating thyrotropin, a G-protein signal cascade activates adenylyl cyclase and […] cAMP concentration is increased. cAMP is a key second messenger involved extensively in cellular signal transduction pathways associated with the majority of G-protein coupled receptors (GPCRs). The activation of these GPCRs by neurotransmitters, lipids, nucleotides, peptides and hormones results in the activation or the inhibition of plasma membrane-bound adenylate cyclase through heterotrimeric G-proteins. A cell-based TSHR-Hek293 assay can be used to identify TSHR agonists. To eliminate the false positive compounds identified from screening a cell-based TSHR-Hek293 cell line, cAMP assay in a wild type Hek293 cells was used as a counter screening.
Tox21 Assay Protocol Summary: Hek293 cells (wild type) were dispensed at 800 cells/4 uL/well in 1536-well white plates using a Multidrop dispenser. After the assay plates were incubated at a 37 C/5% CO2 incubator for 18 hrs, 23 nL of compounds dissolved in DMSO, positive controls or DMSO only was transferred to the assay plate by a pin tool, followed by 1 ul medium containing Ro20-1724. After 30 min of incubation at room temperature, 2.5 ul/well of cAMP-d2 and 2.5 ul/well of anti-cAMP-cryptate were added respectively into the assay plates using a Flying Reagent Dispenser. The plates were incubated at room temperature for 1 hr. The fluorescence intensity in the plates was measured using an Envision plate reader. Each test compound was measured at 15 concentrations and in triplicates.

**Q.** Which cAMP activity change does the source give for `CCCCNc1ccc(NCCCC)c2c1C(=O)c1ccccc1C2=O` here?
**A.** Its cAMP activity change is -7.38% [at 18.9 µM, active compounds read high].

**Q.** Which Potency does the source give for `CCC1(C)C(=O)N(Cl)C(=O)N1Cl` (stereo not given) here?
**A.** Its Potency is “inactive”.

**Q.** With `O=C1CCCCCCCCCCCCCC1` as the compound, how does the Potency read?
**A.** Its Potency is “inactive”.

**Q.** Which Potency does the source give for `O=C1C=CC(=O)N1c1cccc(N2C(=O)C=CC2=O)c1` here?
**A.** Its Potency is “inactive”.

**Q.** For `O=C(O)CN(CCCN(CC(=O)O)CC(=O)O)CC(=O)O`, which cAMP activity change is on record?
**A.** The cAMP activity change was 0.161% [at 18.9 µM, active compounds read high].

**Q.** For `C=CC(=O)OCC(Br)CBr` (stereo not given), which Potency is on record?
**A.** Its Potency is “inactive”.

**Q.** With `Cc1c(Cl)c(=O)oc2cc(O)ccc12` as the compound, how does the Potency read?
**A.** The Potency was “inactive”.

**Q.** Which Potency does the source give for `CCCCCCCC/C=C\CCCCCCCC(=O)N(CCO)CCO` here?
**A.** The Potency was “inactive”.

**Q.** Which Potency does the source give for `Cc1ccc(C2OC[C@@H]3OC(c4ccc(C)cc4)O[C@H]([C@H](O)CO)[C@@H]3O2)cc1` (stereo not given in full) here?
**A.** The Potency was “inactive”.

**Q.** For `COc1cc(OC)nc(NC(=O)NS(=O)(=O)Nc2ccccc2C(=O)N(C)C)n1`, which Potency is on record?
**A.** Its Potency is “inactive”.

**Q.** For `Brc1cc(Br)cc(Br)c1`, which Potency is on record?
**A.** The Potency was “inactive”.

**Q.** For `CC(C)c1ccc2sc3ccccc3c(=O)c2c1`, which Potency is on record?
**A.** Its Potency is “inactive”.

**Q.** For `Clc1nc(C(Cl)(Cl)Cl)c(Cl)c(Cl)c1Cl`, which Potency is on record?
**A.** Its Potency is “inactive”.

**Q.** With `COc1cc2ncnc(Nc3cccc(Cl)c3)c2cc1OC` as the compound, how does the cAMP activity change read?
**A.** Its cAMP activity change is 2.68% [at 18.9 µM, active compounds read high].

**Q.** Which Potency does the source give for `CCN(CC)c1ccc(C=O)c(O)c1` here?
**A.** The Potency was “inactive”.

**Q.** For `O=[N+]([O-])c1ccc(O)c2ncccc12`, which Potency is on record?
**A.** Its Potency is “inactive”.

**Q.** For `COc1cc(C(C)C)ccc1C`, which cAMP activity change is on record?
**A.** The cAMP activity change was 3.96% [at 18.9 µM, active compounds read high].

**Q.** Which Potency does the source give for `Cc1ccc2n[nH]nc2c1` here?
**A.** Its Potency is “inactive”.

**Q.** Which Potency does the source give for `C1CCSC1` here?
**A.** The Potency was “inactive”.

**Q.** For `COc1cc([C@@H]2c3cc4c(cc3[C@@H](O[C@@H]3O[C@@H]5CO[C@@H](C)O[C@H]5[C@H](O)[C@H]3O)[C@H]3COC(=O)[C@H]23)OCO4)cc(OC)c1O`, which Potency is on record?
**A.** Its Potency is “inactive”.

**Q.** For `c1ccc(-c2ccc(C(c3ccccc3)n3ccnc3)cc2)cc1` (stereo not given), which Potency is on record?
**A.** The Potency was “inactive”.

**Q.** Which Potency does the source give for `CCCCCc1ccc(O)cc1` here?
**A.** The Potency was “inactive”.

**Q.** With `Cc1cc(C)c(O)c(C(C)(C)C)c1` as the compound, how does the Potency read?
**A.** The Potency was “inactive”.

**Q.** For `O=C1CCC/C=C\CCCCCCCCCC1`, which Potency is on record?
**A.** The Potency was “inactive”.

**Q.** For `CCC(=O)OC/C=C(\C)CCC=C(C)C`, which Potency is on record?
**A.** The Potency was “inactive”.

**Q.** With `CCCCCCCCCC[N+](C)(CCCCCCCCCC)CCC[Si](OC)(OC)OC` as the compound, how does the Potency read?
**A.** The Potency was “inactive”.

**Q.** With `CN1CCN(C)CC1` as the compound, how does the Potency read?
**A.** Its Potency is “inactive”.

**Q.** For `NC(=O)C1CO1` (stereo not given), which Potency is on record?
**A.** Its Potency is “inactive”.

**Q.** For `O=C1OC(O)C(C(Cl)Cl)=C1Cl` (stereo not given), which Potency is on record?
**A.** Its Potency is “inactive”.

**Q.** With `CC(O)(c1ccc(Cl)cc1)c1ccc(Cl)cc1` as the compound, how does the Potency read?
**A.** Its Potency is “inactive”.

**Q.** Which Potency does the source give for `CCCCCCCCSCc1cc(C)c(O)c(CSCCCCCCCC)c1` here?
**A.** The Potency was “inactive”.

**Q.** Which Potency does the source give for `c1ccc(-c2ccccc2-c2ccccc2)cc1` here?
**A.** Its Potency is “inactive”.

**Q.** With `CCCC(C)C=O` (stereo not given) as the compound, how does the Potency read?
**A.** The Potency was “inactive”.

**Q.** With `O=C(Nc1ccc([N+](=O)[O-])cc1)Nc1ccc([N+](=O)[O-])cc1` (tested in a mixture with another compound) as the compound, how does the Potency read?
**A.** The Potency was “inactive”.

**Q.** Which Potency does the source give for `CCOC(=O)OC(=O)OCC` here?
**A.** Its Potency is “inactive”.

**Q.** With `Nc1ccc(Oc2cccc(Oc3ccc(N)cc3)c2)cc1` as the compound, how does the Potency read?
**A.** Its Potency is “inactive”.

**Q.** With `CN1CCN(c2ccccc2/C=C2\SCCN(c3ccc(Cl)c(Cl)c3)C2=O)CC1` as the compound, how does the Potency read?
**A.** Its Potency is “inactive”.

**Q.** Which Potency does the source give for `CCC(O)CO` (stereo not given) here?
**A.** Its Potency is “inactive”.

**Q.** Which Potency does the source give for `CC1=CC[C@@H](C(C)(C)O)CC1` here?
**A.** Its Potency is “inactive”.

**Q.** For `c1ccc2c(c1)-c1ccc3ccc4cccc5cc-2c1c3c45`, which Potency is on record?
**A.** Its Potency is “inactive”.
